The values that follow come from PubChem BioAssay.

Molecules are shown by their SMILES.

Sequence of Fibroblast growth factor 2 (Homo sapiens) (P09038 whole entry, looked up): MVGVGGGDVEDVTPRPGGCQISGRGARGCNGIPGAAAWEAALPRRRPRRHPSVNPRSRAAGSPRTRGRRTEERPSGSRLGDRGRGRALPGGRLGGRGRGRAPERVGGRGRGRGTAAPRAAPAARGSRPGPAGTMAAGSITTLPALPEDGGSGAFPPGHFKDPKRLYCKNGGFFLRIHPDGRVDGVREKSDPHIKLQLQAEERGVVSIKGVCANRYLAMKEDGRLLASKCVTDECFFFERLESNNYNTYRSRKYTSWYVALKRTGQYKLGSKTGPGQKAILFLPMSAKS

The first assay addresses Fibroblast growth factor 2 (Homo sapiens) (UniProt P09038). Put plainly: basic fibroblast growth factor binding to printed compounds – biochemical, small-molecule microarray, 635/667 nm fluorescence, primary screen (AID 1133). As to conditions: FGF2, fluorescence 635/667, higher = more signal.
On to `CCOC(=O)NN=C1C[C@@H](O)[C@@H](O)[C@@H]2[C@@H]3C(=O)N(CC)C(=O)[C@@H]3CC[C@@H]12`, for which the composite z-score was -0.0549.

`CC(C)NC(=O)[C@@]1(c2ccc([N+](=O)[O-])cc2)CC(=O)N(CC23CC4CC(CC(C4)C2)C3)[C@@H]1c1ccc(CO)cc1I` returned a composite z-score of 0.444. The same measure, in the same setting: to `COC(=O)C1(C)C=C2C(=C(c3ccccc3)C(=O)C2C)CN1` (stereo not drawn) belongs -0.253; to `O=C1[C@H]2[C@H]3[C@H](O)[C@H](O)CC(=NO[C@@H]4O[C@H](CO)[C@@H](O)[C@H](O)[C@H]4O)[C@@H]3CC[C@H]2C(=O)N1Cc1ccccc1`, 0.16; to `CCOC(=O)CCN1C(=O)[C@H]2[C@H]3[C@H](O)C=CC(=O)[C@@H]3CC[C@H]2C1=O`, 0.49.

`Cc1cc2c(nc1C)CCCN2CC(C)ON=C1[C@H]2CCn3c(=O)n(-c4ccccc4)c(=O)n3[C@H]2[C@H](O)[C@@H]2O[C@H]12` (stereo partly drawn) displayed a composite z-score of 0.56. Consider `CCCCc1nc2c(c3c1C[C@H](C)OC3)CN(CCC(C)C)CC2`, for which the composite z-score worked out at 0.732.

Test system in another assay: not listed separately
Description: JC-1 mitochondrial potential readout, lung cancer cells – cell-based, A549, JC-1 fluorescence, basal, 24 h, 100 nL, profiling panel (AID 1138).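 Also: A549 lung adenocarcinoma cells under basal conditions with no added stimulus; test concentration not given here.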 The settings on record: higher = more signal.
`CC(=O)OC[C@H]1O[C@@H](ON=C[C@@H](C)[C@H](OCc2ccccc2)C(C)C)[C@H](OC(C)=O)[C@@H](OC(C)=O)[C@@H]1OC(C)=O`: the z-score was 1.32.

In the case of `CN1C(=O)C2C=CC(C(O)C(c3ccccc3)c3ccccc3)N(NC(=O)OC(C)(C)C)C2C1=O` (stereo not drawn), the z-score was -0.0852. `COC(=O)C1=C(C)N(Cc2ccccc2)[C@]23O[C@](C(=O)OC)(C(=O)N2[C@@H]1c1ccccc1)[C@H]1CCOC(=O)[C@H]13`: the z-score was determined as 0.328. Same read-out and setting: in the case of `C=C(CCCC)C(=O)CC[C@@H](OC(C)=O)c1cccc(OCCO)c1` it was -0.497. On to `CO[C@@H]1COC(=O)CC=C[C@@H](C)[C@@H]2C=C[C@@H](O)[C@@H](COC(=O)CC=C[C@H]1C)O2`, for which the z-score is -0.443. `COC(=O)[C@@]1(Cc2ccccc2)[C@H]2c3cc(C(=O)N4CCCC4)n(Cc4ccccn4)c3C[C@H]2CN1C(=O)c1ccccc1` registered a z-score of 0.449. On the same count and under the same terms, in the case of `CCOC(=O)NN=C1C[C@@H](O)[C@@H](O)[C@@H]2[C@@H]3C(=O)N(C(C)(C)C)C(=O)[C@@H]3CC[C@@H]12` it was 0.0179; in that of `C=CCN1C(=O)[C@]2(O[C@H](CCn3cc(CCO)nn3)[C@@H]([Si](C)(C)c3ccc(OC)cc3)[C@@H]2C)c2cc(N3CCOC3=O)ccc21`, 0.982; in that of `CCOc1ccc(N2C(=O)/C(=C/C=C/c3ccccc3OC)S(=O)(=O)C2c2cccc([N+](=O)[O-])c2)cc1` (stereo not drawn), 2.31. Take `O[C@@H](Cc1ccccc1)[C@H]1C2C=CCCC(c3ccccc3)=C2CN1Cc1cccc(Cl)c1` (stereo partly drawn): the z-score is 2.09.

`CO[C@H]1O[C@H](CO)[C@@H](OC(=O)Nc2ccc(C#N)cc2)[C@H](OC(=O)c2cc3ccccc3[nH]2)[C@H]1OC(=O)c1cc2ccccc2[nH]1` returned a z-score of 0.71. `Cc1ccc(S(=O)(=O)N[C@@H]2COC(=O)[C@H](C)COC(=O)CC=C[C@H]2C)cc1` returned a z-score of 0.26. On the same count and under the same terms, in the case of `C=CC[C@@H]1C=C[C@H](ON=C2c3cc(OC)ccc3O[C@H](c3cccc(OC)c3)[C@H]2O)[C@@H](CO)O1` it was -0.102. Same read-out and setting: to `C=CCC(OC(C)=O)[C@@H]1[C@@H](N(Cc2cc3ccccc3o2)C(=O)Cc2ccc(F)cc2)c2cc(OCCCO)ccc2N1C(=O)Cc1ccc(OC)cc1` (stereo partly drawn) belongs 0.919; to `CCOC(=O)[C@H](CC(C)C)NC(=O)CCC1CC(OC(=O)NCCc2ccc(F)cc2)CC2(CCCC(COC(=O)NCc3ccccc3)O2)O1` (stereo partly drawn), -0.692; to `O=C1[C@H]2[C@H]3[C@H](O)[C@H](O)CC(=NOC[C@@H](O)COCc4ccco4)[C@H]3CC[C@H]2C(=O)N1Cc1ccc2c(c1)OCO2`, -0.0273. Take `CC(CCC(=O)OC[C@H]1O[C@H](C#Cc2ccccc2)C=C[C@@H]1Oc1ccc(C)cc1)=NOC[C@@H](O)[C@H]1O[C@@H]2OC(C)(C)O[C@@H]2[C@H]1O`: the z-score is 0.343.

As for `CC(C)(C)N1CC=CC23O[C@@H]4C=CCCOC(=O)C4[C@H]2C(=O)N(CCCCCO)[C@@H]3C1=O` (stereo partly drawn), the z-score was 0.678. Still for that read-out and setting: in the case of `CCc1cc2c(nc1CC)CCN(CCC(C)=NO[C@@H](C)c1cc(-c3c(C)cc(C)cc3C)no1)C2` it was 1.69.

`CC(C)CON=C1C[C@@H](O)[C@@H](O)[C@@H]2[C@@H]3C(=O)N(Cc4ccccc4)C(=O)[C@@H]3CC[C@@H]12` had a z-score of -0.762. On to `COCCCNC(=O)[C@@]1(C)c2ccccc2C(=O)N(Cc2ccc(OC(F)(F)F)cc2)[C@H]1c1ccc(CO)cc1`, for which the z-score stood at 0.332.

`O=C1C2=CC[C@H]3C(=O)N(Cc4ccc5c(c4)OCO5)C(=O)[C@H]3[C@H]2[C@H](O)[C@@H]2O[C@H]12` returned a z-score of 0.738. Same read-out and setting: to `COc1ccc(O[C@H]2C=C[C@@H](c3ccccc3)O[C@@H]2COC(=O)CCC(C)=NOC(C)CN2CCCCc3nc(C)c(C)cc32)cc1` (stereo partly drawn) belongs 0.752. On the same count and under the same terms, in the case of `CC(CCN1CCCCc2nc(C)c(C)cc21)=NOC(C)CN1CCCCc2nc(C)c(C)cc21` (stereo not drawn) it was 0.828; in that of `O=C1[C@H]2[C@H]3[C@H](O)[C@H](O)CC(=NOCc4ccccc4)[C@@H]3CC[C@H]2C(=O)N1C1CCCCC1`, -0.134.

`COc1ccc([Si](C)(C)[C@@H]2[C@@H](CCO)O[C@]3(C(=O)N(Cc4ccc(NC(C)=O)cc4)c4ccccc43)[C@H]2C)cc1` returned a z-score of -0.898. Same read-out and setting: to `Cc1cc2c(c(=O)o1)[C@H](O)[C@H]1O[C@H]1C2=O` belongs -1.23; to `O=C1[C@H]2[C@H]3[C@H](O)[C@H](O)CC(=NOC[C@@H](O)COCc4ccco4)[C@H]3CC[C@H]2C(=O)N1C1CCCCC1`, -0.948. With `[N-]=[N+]=Nc1ccccc1C[C@@]1(C(N)=O)N=C(c2ccc(OCCCO)cc2)O[C@@H]1c1ccccc1`, the z-score was -0.971. The same measure, in the same setting: to `CCOC(=O)NN=C1C[C@@H](O)[C@@H](O)[C@@H]2[C@@H]3C(=O)N(CC)C(=O)[C@@H]3CC[C@@H]12` belongs 0.0102; to `CC(C)NC(=O)[C@@]1(c2ccc([N+](=O)[O-])cc2)CC(=O)N(CC23CC4CC(CC(C4)C2)C3)[C@@H]1c1ccc(CO)cc1I`, 1.01; to `COC(=O)C1(C)C=C2C(=C(c3ccccc3)C(=O)C2C)CN1` (stereo not drawn), -0.353. The same measure, in the same setting: in the case of `O=C1[C@H]2[C@H]3[C@H](O)[C@H](O)CC(=NO[C@@H]4O[C@H](CO)[C@@H](O)[C@H](O)[C@H]4O)[C@@H]3CC[C@H]2C(=O)N1Cc1ccccc1` it was 0.129; in that of `CCOC(=O)CCN1C(=O)[C@H]2[C@H]3[C@H](O)C=CC(=O)[C@@H]3CC[C@H]2C1=O`, 0.0322; in that of `Cc1cc2c(nc1C)CCCN2CC(C)ON=C1[C@H]2CCn3c(=O)n(-c4ccccc4)c(=O)n3[C@H]2[C@H](O)[C@@H]2O[C@H]12` (stereo partly drawn), -0.562.

For the compound `CCCCc1nc2c(c3c1C[C@H](C)OC3)CN(CCC(C)C)CC2`, the z-score came out at 1.8.
